Drawing on PubChem BioAssay, this text covers composite z-score and z-score for five compounds.

A short description of experiment [1]: small molecules captured by biotinylated probe aFSTL3 – biochemical, small-molecule microarray, fluorescence 635/667, stem cell growth factor project, primary screen (AID 1064).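 Further: measures binding of the biotinylated anti-FSTL3 antibody to printed compounds.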 The settings on record: higher = more signal.
A short description of experiment [2]: binders from COS7 lysate, DM2A8 probe, primary screen, torsin A project, cell lysate, small-molecule microarray, fluorescence 635/667 (AID 1065). The settings on record: higher = more signal, COS7 lysate expressing mutant human TOR1A.
The nature of experiment [3]: small molecules captured by biotinylated probe aFGF2 – biochemical, small-molecule microarray, fluorescence 635/667, stem cell growth factor project, primary screen (AID 1067).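 Further: measures binding of biotinylated aFGF2 protein to printed compounds on slides; z-score merges feature fluorescence and signal-to-noise across triplicate slides.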 The settings on record: higher = more signal.
Experiment [4] is described as follows: small molecules captured by biotinylated probe aFGF10 – biochemical, small-molecule microarray, fluorescence 635/667, stem cell growth factor project, primary screen (AID 1071).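 Further: score merges 667 nm spot intensity and signal to noise from triplicate slides.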 The settings on record: higher = more signal.
The target of experiment [5] is Neurogenic locus notch homolog protein 2 (Homo sapiens) (UniProt Q04721). Kind of experiment: small molecules binding Notch2 protein – biochemical, small-molecule microarray, 635 nm fluorescence, stem cell growth factors, primary screen (AID 1073). The settings on record: higher = more signal.
The target of experiment [6] is Pro-neuregulin-1, membrane-bound isoform (Homo sapiens) (UniProt Q02297). Kind of experiment: small molecules binding neuregulin-1 protein – biochemical, small-molecule microarray, fluorescence 635/667, psychiatric disease protein project, primary screen (AID 1075).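 Further: score combines 667 nm spot fluorescence with signal to noise.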 The settings on record: NRG1 binding, 635 nm fluorescence, higher = more signal.
The subject of experiment [7] is Neuregulin-1 EGF-like domain. Description: small molecules binding NRG1 EGF domain – biochemical, small-molecule microarray, 635 nm fluorescence, primary screen (AID 1081).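 Further: binding of the protein to compounds printed on small-molecule microarray slides.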 The settings on record: higher = more signal.
Experiment [8] is described as follows: FRG1 expression reporter modulators in myotubes – cell-based, C2C12 myotubes, firefly/Renilla luciferase, luminescence, FRG1 inhibition for FSHD, primary screen (AID 1084). The settings on record: FRG1 promoter luciferase, higher = more signal, called active from +8 up or from −8 down.
Experiment [9] in a line: small molecules captured by biotinylated probe aFST – biochemical, small-molecule microarray, fluorescence 635/667, stem cell growth factor project, primary screen (AID 1086).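 Further: score merges 667 nm fluorescence with signal-to-noise of each printed compound spot.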 The settings on record: higher = more signal.
A short description of experiment [10]: binders of probe aHhip on microarray, primary screen, stem cell growth factor project, biochemical, small-molecule microarray, fluorescence 635/667 (AID 1087).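 Further: score merges spot fluorescence at 667nm with spot signal to noise ratio.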 The settings on record: higher = more signal.
Experiment [11] relates to PRMT1 (protein arginine N-methyltransferase 1). Kind of experiment: small molecules binding arginine methyltransferase PRMT1 – biochemical, small-molecule microarray, 635 nm fluorescence, primary screen (AID 1088).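 Further: binding of Prmt1 protein to compounds spotted on small-molecule microarray slides.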 The settings on record: higher = more signal.
Experiment [12] is described as follows: growth effects on S. cerevisiae YJM789 – YJM789 clinical isolate, OD600, 24 h, basal, primary screen (AID 1089).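 Further: growth of clinical yeast isolate S. cerevisiae YJM 789 seeded 1000 cells per well; test concentration not given here.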 The settings on record: higher = more signal, called active from +8 up or from −8 down.
Experiment [13] is described as follows: S. pombe growth modifiers, basal conditions – strain 972, OD600, 24 h, no modulator, primary screen (AID 1090).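 Further: basal condition with compound alone and no growth modifier present; test concentration not given here.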 The settings on record: S. pombe 972 growth, higher = more signal, called active from +8 up or from −8 down.
A short description of experiment [14]: budding yeast growth modifiers under rapamycin – strain BY4716, OD600, 96 h, primary screen (AID 1091). Further: test concentration not given here. The settings on record: S. cerevisiae BY4716 + rapamycin, higher = more signal, called active from +8 up or from −8 down.
Experiment [15] addresses Torsin-1A-interacting protein 2 (Homo sapiens) (UniProt Q8NFQ8). Description: small molecules binding lysate-expressed LULL1 – cell lysate, human LULL1 lysate, 635/667 nm fluorescence, primary screen (AID 1092).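 Further: probe is lysate of COS7 cells overexpressing human LULL1; score merges per-feature 667 nm fluorescence with signal-to-noise.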 The settings on record: small-molecule microarray, hLULL1 lysate binding, 635 nm fluorescence; higher = more signal.
A short description of experiment [16]: optical density change of DRC41 E. coli – strain DRC41, OD650, 24 h, E. coli filamentation project, primary screen (AID 1093).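 Further: MC1000 strain lacking acrAB efflux and sulA so SOS filamentation is blocked; test concentration not given here.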 The settings on record: E. coli DRC41 growth, higher = more signal, called active from +8 up or from −8 down.
Experiment [17] can be described thus: probe aLefty2 binding to arrayed compounds – biochemical, biotinylated probe, 635/667 nm fluorescence, primary screen (AID 1094).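 Further: score merges spot fluorescence near 667 nm with spot signal-to-noise ratio.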 The settings on record: small-molecule microarray, higher = more signal.
Experiment [18] concerns Noggin (protein binding on small-molecule microarray). Kind of experiment: small molecules binding Noggin protein – biochemical, 635/667 nm fluorescence, primary screen (AID 1095).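 Further: score merges 667 nm feature fluorescence with signal to noise over triplicate slides.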 The settings on record: 635 nm fluorescence, higher = more signal.
Experiment [19] concerns the target Neurogenic locus notch homolog protein 3 (Homo sapiens) (UniProt Q9UM47). Kind of experiment: small molecules binding NOTCH3 protein – biochemical, 635/667 nm fluorescence, primary screen (AID 1096). The settings on record: small-molecule microarray, 635 nm fluorescence, higher = more signal.
Experiment [20] is described as follows: probe aEGFR binding to arrayed compounds – biochemical, biotinylated probe, 635/667 nm fluorescence, primary screen (AID 1097).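 Further: probe is a biotinylated anti-EGFR antibody binding compounds printed on slides; score combines fluorescence near 667 nm and signal to noise of each spot.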 The settings on record: small-molecule microarray, higher = more signal.

SMILES strings stand for the structures. Calls of active or inactive are those of the source.

Sequence of Pro-neuregulin-1, membrane-bound isoform (Homo sapiens) (Q02297 whole entry, looked up, the tested form may be a part, canonical isoform): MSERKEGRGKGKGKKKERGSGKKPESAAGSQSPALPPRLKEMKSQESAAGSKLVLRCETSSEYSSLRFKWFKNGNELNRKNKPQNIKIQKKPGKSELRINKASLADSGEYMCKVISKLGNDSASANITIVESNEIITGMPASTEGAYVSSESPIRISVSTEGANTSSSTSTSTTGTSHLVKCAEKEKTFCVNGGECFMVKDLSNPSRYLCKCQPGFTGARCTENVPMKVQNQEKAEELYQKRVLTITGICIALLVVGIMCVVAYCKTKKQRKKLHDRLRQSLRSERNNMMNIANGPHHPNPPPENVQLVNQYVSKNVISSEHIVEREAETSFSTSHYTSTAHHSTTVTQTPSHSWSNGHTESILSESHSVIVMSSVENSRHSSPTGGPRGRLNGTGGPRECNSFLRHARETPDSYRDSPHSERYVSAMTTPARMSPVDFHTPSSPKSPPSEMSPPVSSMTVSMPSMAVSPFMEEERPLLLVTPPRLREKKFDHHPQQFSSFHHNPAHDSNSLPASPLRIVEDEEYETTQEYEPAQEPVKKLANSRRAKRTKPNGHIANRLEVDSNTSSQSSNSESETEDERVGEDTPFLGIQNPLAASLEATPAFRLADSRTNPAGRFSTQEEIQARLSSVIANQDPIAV
Sequence of Neurogenic locus notch homolog protein 3 (Homo sapiens) (Q9UM47 whole entry, looked up): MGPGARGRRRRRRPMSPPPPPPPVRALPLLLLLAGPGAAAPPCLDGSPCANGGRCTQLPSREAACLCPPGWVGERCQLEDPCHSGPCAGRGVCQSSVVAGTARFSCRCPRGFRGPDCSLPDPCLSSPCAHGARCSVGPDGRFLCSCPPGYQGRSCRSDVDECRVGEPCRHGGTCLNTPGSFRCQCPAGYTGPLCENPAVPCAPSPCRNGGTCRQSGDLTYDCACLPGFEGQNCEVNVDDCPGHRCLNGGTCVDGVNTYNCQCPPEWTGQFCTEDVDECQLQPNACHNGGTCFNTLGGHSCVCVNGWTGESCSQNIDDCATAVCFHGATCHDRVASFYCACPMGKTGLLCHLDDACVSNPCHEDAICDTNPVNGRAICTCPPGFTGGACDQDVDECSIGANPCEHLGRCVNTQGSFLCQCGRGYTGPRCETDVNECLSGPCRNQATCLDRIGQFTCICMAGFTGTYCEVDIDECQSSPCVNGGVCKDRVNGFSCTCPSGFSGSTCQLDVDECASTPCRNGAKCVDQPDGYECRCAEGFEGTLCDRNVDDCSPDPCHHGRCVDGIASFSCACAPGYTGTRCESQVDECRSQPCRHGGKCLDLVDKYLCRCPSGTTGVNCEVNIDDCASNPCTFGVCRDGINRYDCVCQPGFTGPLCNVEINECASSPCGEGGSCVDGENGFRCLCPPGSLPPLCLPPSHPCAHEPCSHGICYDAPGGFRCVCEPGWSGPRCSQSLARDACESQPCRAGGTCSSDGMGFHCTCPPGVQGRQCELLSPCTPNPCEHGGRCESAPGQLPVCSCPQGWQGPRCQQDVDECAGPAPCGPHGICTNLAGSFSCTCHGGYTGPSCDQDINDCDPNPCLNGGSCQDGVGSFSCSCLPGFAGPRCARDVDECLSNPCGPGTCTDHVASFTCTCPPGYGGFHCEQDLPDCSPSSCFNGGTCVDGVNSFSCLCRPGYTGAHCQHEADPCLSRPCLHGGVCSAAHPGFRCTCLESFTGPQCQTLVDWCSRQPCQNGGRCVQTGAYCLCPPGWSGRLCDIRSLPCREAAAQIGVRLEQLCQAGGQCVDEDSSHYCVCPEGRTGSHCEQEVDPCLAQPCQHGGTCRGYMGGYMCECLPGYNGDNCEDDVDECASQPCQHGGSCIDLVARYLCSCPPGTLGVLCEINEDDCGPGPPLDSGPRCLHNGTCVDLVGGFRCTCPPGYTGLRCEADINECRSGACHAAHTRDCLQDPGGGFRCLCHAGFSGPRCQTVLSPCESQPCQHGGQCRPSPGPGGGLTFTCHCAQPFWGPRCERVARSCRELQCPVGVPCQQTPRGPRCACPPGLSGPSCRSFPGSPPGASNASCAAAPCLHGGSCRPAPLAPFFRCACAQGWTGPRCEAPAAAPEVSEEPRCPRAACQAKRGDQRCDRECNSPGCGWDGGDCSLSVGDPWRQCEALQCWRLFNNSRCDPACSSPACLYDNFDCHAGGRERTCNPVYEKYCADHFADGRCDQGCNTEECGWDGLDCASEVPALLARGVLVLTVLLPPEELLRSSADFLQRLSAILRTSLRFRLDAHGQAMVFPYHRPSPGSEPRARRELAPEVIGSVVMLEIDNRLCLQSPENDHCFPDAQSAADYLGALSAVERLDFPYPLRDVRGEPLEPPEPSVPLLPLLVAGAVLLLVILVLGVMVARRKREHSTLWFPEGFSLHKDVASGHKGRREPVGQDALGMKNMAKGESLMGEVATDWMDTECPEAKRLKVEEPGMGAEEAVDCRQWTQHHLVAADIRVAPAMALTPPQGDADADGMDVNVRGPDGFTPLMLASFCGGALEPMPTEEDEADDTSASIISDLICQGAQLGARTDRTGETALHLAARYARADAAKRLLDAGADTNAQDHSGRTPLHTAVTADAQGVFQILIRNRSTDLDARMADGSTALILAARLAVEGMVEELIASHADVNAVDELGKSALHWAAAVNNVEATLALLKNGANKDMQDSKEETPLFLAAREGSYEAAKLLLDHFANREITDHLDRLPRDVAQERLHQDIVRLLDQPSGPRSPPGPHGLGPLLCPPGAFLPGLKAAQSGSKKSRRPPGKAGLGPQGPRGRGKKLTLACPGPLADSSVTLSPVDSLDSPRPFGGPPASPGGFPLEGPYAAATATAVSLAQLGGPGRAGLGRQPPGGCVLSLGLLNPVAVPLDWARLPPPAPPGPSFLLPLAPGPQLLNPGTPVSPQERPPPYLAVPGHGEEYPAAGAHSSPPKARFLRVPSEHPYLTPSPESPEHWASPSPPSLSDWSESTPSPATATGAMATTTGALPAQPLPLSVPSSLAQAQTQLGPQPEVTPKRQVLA
Sequence of Torsin-1A-interacting protein 2 (Homo sapiens) (Q8NFQ8 whole entry, looked up): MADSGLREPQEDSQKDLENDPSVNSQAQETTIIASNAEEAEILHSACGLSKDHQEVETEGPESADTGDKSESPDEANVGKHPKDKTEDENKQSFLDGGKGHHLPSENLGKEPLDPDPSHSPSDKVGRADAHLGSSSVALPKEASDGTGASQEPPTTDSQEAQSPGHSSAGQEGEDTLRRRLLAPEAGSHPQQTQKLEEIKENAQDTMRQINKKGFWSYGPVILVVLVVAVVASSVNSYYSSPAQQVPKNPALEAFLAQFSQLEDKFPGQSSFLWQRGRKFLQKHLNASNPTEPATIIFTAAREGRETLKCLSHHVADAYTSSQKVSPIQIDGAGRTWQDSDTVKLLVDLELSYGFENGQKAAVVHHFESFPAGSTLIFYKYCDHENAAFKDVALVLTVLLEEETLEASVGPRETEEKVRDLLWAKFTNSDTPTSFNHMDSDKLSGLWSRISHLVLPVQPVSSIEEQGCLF

As to `CCCCC(=C=CC[C@@H](O)c1cccc(OCCO)c1)C[C@@H](O)COCc1ccccc1`, the composite z-score was -0.407 in [1]; -0.323 in experiment [2]; -0.174 in [3]; 0.211 in experiment [4]; -0.546 in experiment [5]; 0.679 in experiment [6]. In addition, the composite z-score in experiment [7] was -0.0821; in [9] it was -0.336; in [10], 0.0053; in experiment [11], 0.554; in [15], 0.866; in [17] it was -0.274. Also, the composite z-score in experiment [18] was -0.0311; in experiment [19], -0.184; in experiment [20] it was -0.188. Also, the z-score in experiment [8] was -2.47 (inactive); in [12], -0.59 (inactive); in [13], -1.95 (inactive); in experiment [14], -0.601 (inactive); in experiment [16], 1.84 (inactive).

As to `O=C1C2C=CC(C(O)c3cccs3)N(Nc3ccccc3)C2C(=O)N1c1ccccc1` (stereo not given), the composite z-score in experiment [1] was 0.629; in experiment [2] it was -0.0855; in experiment [3], -0.0459; in [4], 0.0873; in [5] it was 0.878; in experiment [6], 0.97. Further, the composite z-score in experiment [7] was 0.964; in experiment [9], 0.35; in experiment [10] it was -0.0237; in experiment [11], -0.435; in [15] it was 3.11; in experiment [17], -0.0329. Moreover, the composite z-score in [18] is -0.448; in [19] it was 0.365; in [20] it was -0.0583. For the same compound, the z-score in [8] is -1.49 (inactive); in experiment [12] it was 0.521 (inactive); in experiment [13], -0.175 (inactive); in [14] it was 0.231 (inactive); in [16], 0.0249 (inactive).

Take `Cc1ccc(S[C@]2(C(=O)NC3CC3)CC(=O)N(Cc3cc(C(F)(F)F)cc(C(F)(F)F)c3)[C@@H]2c2ccc(CO)cc2I)cc1`: the composite z-score in experiment [1] is 0.385; in experiment [2], 1.11; in experiment [3], 0.21; in [4], 0.0945; in [5], -0.262; in [6], 0.212. Besides, the composite z-score was 1.27 in experiment [7]; 0.457 in experiment [9]; -0.494 in [10]; 1.28 in experiment [11]; 2.2 in [15]; -0.242 in [17]. The composite z-score was 0.502 in experiment [18], 0.409 in experiment [19] and 0.395 in [20]. In addition, the z-score in experiment [8] is 0.528 (inactive); in experiment [12] it was -5.04 (inactive); in [13] it was -3.38 (inactive); in experiment [14], -0.429 (inactive); in [16] it was 0.545 (inactive).

For the compound `O=C1O[C@H](c2ccccc2)[C@H](c2ccccc2)N2[C@H]1[C@@H](C(=O)N1CCN(c3ncccn3)CC1)[C@]1(C(=O)Nc3ccccc31)[C@H]2c1ccc(O)cc1`, the composite z-score in experiment [1] is 0.258; in [2], 0.918; in experiment [3], -0.0718; in experiment [4], 0.366; in experiment [5], 0.239; in experiment [6], 1.23. In addition, the composite z-score in [7] is 1.28; in [9], 0.3; in [10], 0.0972; in experiment [11] it was 1.51; in experiment [15], 3.06; in experiment [17] it was 0.032. For the same compound, the composite z-score in experiment [18] was 0.0775; in experiment [19], 0.305; in experiment [20], -0.0936. Besides, the z-score in [8] is 1.07 (inactive); in experiment [12], 1.92 (inactive); in experiment [13], 0.116 (inactive); in experiment [14] it was 3.6 (inactive); in experiment [16], 0.913 (inactive).

Consider `C[C@H]1NC(=O)C([C@@H](C)OCc2ccccc2)NC(=O)[C@@]23C(=O)N[C@@H](Cc4ccccc4)C2[C@H](C)[C@@]2(C)O[C@H]2C3/C=C/C/C=C\CNC1=O` (stereo not given in full), for which the composite z-score in [1] was -0.265; in experiment [2] it was 0.0677; in experiment [3] it was -0.183; in experiment [4], 0.817; in experiment [5], -0.363; in [6], -0.341. The composite z-score in experiment [7] was 0.989; in experiment [9] it was -0.407; in experiment [10], -0.0324; in experiment [11] it was -0.242; in [15], 0.721; in [17], -0.192. The composite z-score in [18] is 0.797; in experiment [19] it was 0.0201; in experiment [20], -0.168. Moreover, the z-score in experiment [8] was 0.493 (inactive); in experiment [12], 0.823 (inactive); in [13], -0.389 (inactive); in [14], 1.06 (inactive); in experiment [16] it was 0.147 (inactive).
